From PubChem BioAssay (NCI)
This is part of a sample that, as a whole, favours compounds with a hit. Of some 83,000 tested, about 20% had one in any assay.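 Compound tested at a single concentration for 48 hours in 96-well plates; a percent growth value below 10 was scored as active.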 Values without a mark were called inactive. The source made the active and inactive calls.

The compounds below were run on SNB-19 CNS (assay: NCI-60 one-dose screen, 48 h (100 = growth as untreated, 0 = no growth, -100 = all killed)). Conditions: 10 µM unless noted.
Experimental: Growth inhibition of the SNB-19 human tumor cell line is measured as a screen for anti-cancer activity. Cells are grown in 96 well plates and exposed to the test compound for 48 hours. Compounds are tested at a single concentration, which is 10^-5 M for most compounds. The reported endpoint is percent growth (GI% or GIPRCNT), where numbers from 0 - 100% represent growth inhibition, and numbers from -100% - 0 represent cell death. For example, a value of 40 represents 60% growth inhibition. A value of 0 means no net growth occurred over the course of the experiment. A value of -40 indicates 40% of cells at the beginning of the experiment died by the end of the experiment. A value of -100 means all cells are dead at the end of the experiment.
NCI-60 Human Tumor Cell Lines Screen was performed using the standard one-dose NCI protocol, which is described in more detail at https://dtp.cancer.gov/discovery_development/nci-60/default.htm.
Compounds with GIPRCNT values below 10 were considered active. Activity score was based on GIPRCNT using the following formula: […]
Score is 0 for GIPRCNT values of 100 or above, 50 for GIPRCNT values of 0, and 100 for GIPRCNT values of -100.
In the case of `Cc1cc(C)c(NC(=O)c2sc3nc4c(cc3c2N)CCCCCC4)c(C)c1`, the growth is reported as 49.1%. `CCOC(=O)NCCc1nc2c([nH]1)c(=O)n(C)c(=O)n2C` was tested, and the growth was 107%. Work on `COc1ccc(-n2nc(C(=O)NCC(=O)O)nc2-c2ccccc2)cc1` yielded a growth of 100%. With `O=C(C[n+]1cccc2cc(Cl)ccc21)c1ccc2c(c1)CCCC2` the growth was 23.2%. `C#Cc1cccc(Nc2ncnc3ccc(NC(=O)c4ccccc4)cc23)c1` was tested, and the growth was 89.5%. Compound `COc1ccc2c(c1)/C(=C1\S/C(=N/c3nnc(C)s3)NC1=O)C(=O)N2Cc1ccc(Cl)cc1` has a growth of 35.7%. For `COc1ccc(Cl)c([N+](=O)[O-])c1`, the growth was 103%. With `Cc1cccc(NC(=O)c2sc3nc4c(cc3c2N)CN(Cc2ccccc2)CC4)c1C` the growth was 34.3%. `COc1cccc2c1-c1ccccc1C2=O` was tested, and the growth was 29%. `Nc1cc(N)c(S(=O)(=O)O)cc1N=Nc1cc([N+](=O)[O-])ccc1O` gave a growth of 98.8%. With `Cc1cc(O)cc(O)c1N=NC1=NCCS1` the growth was 107%. For `COc1ccc2oc(=O)cc(-c3nc4ccc(N)cc4[nH]3)c2c1`, the growth was 90.9%. Compound `CCCn1cc(/C=N\N=C2\C(=O)Nc3ccc(C)cc32)c2ccccc21` has a growth of 63.3%. Work on `O=C(Nc1nc(-c2ccccc2)cs1)c1cc(-c2ccc(Br)cc2)nc2ccccc12` yielded a growth of 79.2%. With `COc1ccc(Cc2nc(C#N)c(N3CCN(c4ccc(F)cc4)CC3)o2)cc1` the growth was 99.1%. In the case of `CC1=C(CCCOC(=O)NCCCl)C2=C(C)C3(CC3)[C@@](C)(O)C(=O)C2=C1`, the growth is reported as 57.3%. `COc1cc(/C=C/C(=O)c2ccc(NC(=O)CSc3nnc(-c4cc(OC)c(OC)c(OC)c4)n3-c3ccccc3)cc2)cc(OC)c1OC` showed a growth of 35.8%. For `COC(=O)/C=C1\SC(=Nc2cccc(Cl)c2)N(CCc2c[nH]c3ccccc23)C1=O`, the growth was 54.4%. `CC(=O)O[C@@H]1C[C@]2(C)[C@H]3[C@H](O)C[C@@H]4C5=CC(C)(C)CC[C@]5(C)CC[C@@]4(C)[C@]3(C)CC[C@H]2C(C)(C)[C@H]1O` gave a growth of 104%. `C=CCn1c(CN2CCN(c3cc4c(cc3F)c(=O)c(C(=O)O)cn4C3CC3)CC2)n[nH]c1=S` was tested, and the growth was 107%. For `C=C(C)[C@@H]1CC[C@]2(C(=O)n3ccnc3)CC[C@]3(C)[C@H](CC[C@@H]4[C@@]5(C)CCCNC(C)(C)[C@@H]5CC[C@]43C)[C@@H]12`, the growth was 52.6%. `OCCNc1nc(NCCO)nc(Nc2ccc(C3=NN(c4cc(Cl)cc(Cl)c4)C(c4ccc(C(F)(F)F)cc4)C3)cc2)n1` (stereo not given) was tested, and the growth was 44.4%. `Fc1ccc(N/N=C/c2ccc(-n3cccn3)cc2)cc1` was tested, and the growth was 110%. `c1ccc(-c2cn3ccnc3c(-c3ccc4c(c3)ncn4C3CCCCC3)n2)cc1` was tested, and the growth was 98.3%. For `CN1CC=C(c2cc(NC(=O)Nc3ccc(Oc4ccnc(NC(=O)C5CC5)c4)c(F)c3)cc(C(F)(F)F)c2)CC1`, the growth was 2.04% (active). Compound `COc1ccc(/C=C/C(=O)/C=C(/C=C/c2ccc(OC)c(OC)c2)OB(F)F)cc1OC` has a growth of 52.9%. Work on `CC(=O)c1c(OCC#N)ccc2c(C)cc(=O)oc12` yielded a growth of 97.2%. `Cc1nccc2c3ccc(OCc4cn(-c5ccc(Cl)cc5)nn4)cc3n(CC(C)C)c12` was tested, and the growth was 38.9%. Work on `O=C(/C(=C/c1ccc([N+](=O)[O-])cc1)SCc1ccccc1)c1ccc(Cl)cc1` yielded a growth of 70.6%. Work on `O=C(NCc1ccccc1)c1ccc2c(c1)NC(=O)[C@@H]1CCCN21` yielded a growth of 94.6%. With `c1ccc2c3c([nH]c2c1)C(c1ccc(C2NCCc4c2[nH]c2ccccc42)cc1)NCC3` (stereo not given) the growth was 2.5% (active). With `COCCc1n(Cc2ccc3ccccc3c2)c2ccccc2[n+]1Cc1ccc2ccccc2c1` the growth was -73.8% (active). In the case of `Cc1cccc(C)c1NCc1nnc(-c2ccc(O)cc2)o1`, the growth is reported as 108%. `O=c1c2ccccc2n(CC(O)CN2CCCC2)c2c(Br)cccc12` (stereo not given) showed a growth of 84.7%. In the case of `COc1ccc2[nH]c3nc4cnccc4cc3c2c1`, the growth is reported as 105%. `Nc1ccccc1NC(=O)c1ccc(CSc2nc(N3CCOCC3)c3cccn3n2)cc1` was tested, and the growth was 32.7%. With `COc1ccccc1C(=O)/C=C/c1cc2cccc(OC)c2[nH]c1=O` the growth was -4.63% (active). `C#CC[C@@H]1C[C@]2(C)[C@H]3CC[C@@H]4[C@H]5[C@H](C(=C)C)CC[C@]5(C(=O)O)CC[C@@]4(C)[C@]3(C)CC[C@H]2C(C)(C)[C@H]1O` showed a growth of 56.8%. In the case of `COc1cc2c(Nc3ccc(NC(=O)Nc4ccc(Cl)c(C(F)(F)F)c4)c(Cl)c3)ncnc2cc1OCCCN1CCN(C)CC1`, the growth is reported as -79% (active). `Cc1cc(C)cc(Nc2nccc(-c3c(-c4ccc(F)cc4)ncn3C3CCNCC3)n2)c1` gave a growth of 27.5%.
